For 18 molecules, outcome and AC50 results are on record in PubChem BioAssay (EPA / NIEHS).

What is called AC50 is the midpoint of the concentration-response curve, whichever way the signal moves.

Molecules are shown by their SMILES. Where a structure was tested more than once in an assay, its records may differ in their call. Calls of active or inactive are those of the source. Rule for the calls: active = hit-call score of the fitted dose curve at least 0.9, where 1 is the maximum; inactive = score below 0.9.

The nature of this assay: CCTE_Shafer_MEA_acute_cross_correlation_HWHM: CCTE's Neural Acute Assay for Cross Correlation at Half Width at Half Maximum, Shafer Lab (AID 2284026). The procedure:
CCTE_Shafer_MEA_acute assay is conducted using Axion Biosystems 48 well microelectrode array (MEA) plates and Maestro recording system. Each well of the MEA plate contains a grid of 16 microelectrodes embedded in the culture surface. Electrically active cells, such as neurons, can be cultured over the electrodes, and electrical activity in these cells can be recorded extracellularly. The spontaneous firing of neurons is captured from each electrode on a microsecond timescale providing both temporally and spatially precise data. […] The CCTE_Shafer_MEA_acute assay uses primary cultures of rat cortical neurons. As these cultures mature over time, neural networks develop functional activity and form cohesive networks in which electrical activity can be highly coordinated. Baseline 40-minute recordings are made on days post-plating 13 or 15, followed by a secondary 40-minute recording after chemical exposure.CCTE_Shafer_MEA_acute_cross_correlation_HWHM is a component of the CCTE_Shafer_MEA_acute assay. It measures the distance along the x-axis (phase lag) from the left half maximum height to the center of the cross-correlogram of action potential firing during a recording in a microelectrode array (MEA) using Axion Biosystems Maestro 768 channel amplifier with the AxIS adaptive spike detector. Smaller values indicate a narrower correlogram (greater synchrony). The recordings before and after chemical treatment are used to calculate a percent change in the half width at half maximum of the cross-correlogram in each well.Data from the assay component CCTE_Shafer_MEA_acute_cross_correlation_HWHM was analyzed into 1 assay endpoint. This assay endpoint, CCTE_Shafer_MEA_acute_cross_correlation_HWHM, was analyzed in the negative analysis fitting direction relative to DMSO as the negative control and baseline of activity. Using a type of functional reporter, gain or loss-of-signal activity can be used to understand electrical activity.
Spontaneous activity in the cortical cultures was recorded using an Axion Biosystems Maestro 768 channel amplifier and Axion Integrated Studios (AxIS) v1.8 (or later) software. The amplifier recorded from all channels simultaneously (gain = 1200 x; sampling rate = 12.5 kHz/channel): raw signals were filtered with a Butterworth band-pass filter (300-5000 Hz), which filters out slower local field potentials leaving only fast potentials, i.e., "spikes", arising from extracellular currents associated with action potentials (Pine 2006; Wheeler and Nam 2011). On-line spike detection of filtered signals was conducted with the AxIS adaptive spike detector, using a threshold of 8x the root mean squared (rms) noise on each channel. Any electrodes with rms noise levels greater than 5 uV were grounded (e.g., no data were recorded). Once grounded, an electrode was grounded for the duration of the experiment. All recordings were conducted at 37 C. Wells were deemed usable if on the day of the exposure >/= 10 electrodes were active (defined as >/= 5 spikes/min). On DIV 13 or 15, a minimum of three wells from one cortical culture preparation were treated with each compound (0.03-40 uM). Prior to recording baseline activity, each mwMEA plate was placed in the Maestro at 37 C and allowed to sit for 20 min while firing rates stabilized. Baseline activity (40 min) was recorded before the addition of each compound. An additional 40 min of spontaneous activity was recorded in the presence of each compound. Changes in network parameters relative to baseline were assessed following compound treatment.
With `On1ccccc1=S`, the outcome was inactive.

As to `CCCN(C1CCN(C(=O)C2CCNCC2)CC1)[C@@H]1CCc2ccc(OC)cc2C1`, the result was inactive. Still for that read-out and setting: the same measure for `CCCCC(CC)COC(=O)CCCCCCCCC(=O)OCC(CC)CCCC` (centres undefined): “inactive”. `Cc1[nH]cnc1C[C@H]1CCc2c(C)c3ccccc3n2C1=O`: the AC50 was 30.7 µM (active).

On to `CCC(C)(C)C(=O)O[C@H]1C[C@@H](C)C=C2C=C[C@H](C)[C@H](CC[C@@H]3C[C@@H](O)CC(=O)O3)[C@H]21`, for which the result was inactive. As for `CC[C@H]1OC(=O)[C@H](C)[C@@H](O[C@H]2C[C@@](C)(OC)[C@@H](O)[C@H](C)O2)[C@H](C)[C@@H](O[C@@H]2O[C@H](C)C[C@H](N(C)C)[C@H]2O)[C@](C)(O)C[C@@H](C)C(=O)[C@H](C)[C@@H](O)[C@]1(C)O`, the molecule was classed as inactive. As to `CCCCCCc1ccc(O)cc1O`, the AC50 is 20 µM (active). As to `O=P(OC(CCl)CCl)(OC(CCl)CCl)OC(CCl)CCl`, the outcome was inactive and the half-maximal activity concentration (AC50) was 23.5 µM (active).

For the molecule `CC[C@H]1CC[C@H](NCc2cc3c(cc2OC)[C@H]2C[C@H]2C(=O)N3C)[C@H](c2ccccc2)N1`, the AC50 was 20 µM (active). For the molecule `O=C(O)CCN(C1(C(=O)NO)CCCC1)S(=O)(=O)c1ccc(Oc2ccc(F)cc2)cc1`, the molecule was called inactive. Still for that read-out and setting: the same measure for `COc1cccc(-c2ccc(/C=C\CN3CCCCCC3)cc2Cl)c1`: “inactive”. The same measure, in the same setting: the same measure for `CCCCCCCCCCCCc1ccccc1`: “inactive”; for `CCOC(=O)c1ccc(C2CCC(NC[C@H](O)COc3ccc(O)c(NS(C)(=O)=O)c3)CC2)cc1` (some centres undefined): “inactive”. Consider `O=C(O)c1cc(N=Nc2ccc(S(=O)(=O)Nc3ccccn3)cc2)ccc1O`, for which the outcome was inactive. The same measure, in the same setting: the same measure for `Cn1cnc([N+](=O)[O-])c1Sc1ncnc2nc[nH]c12`: “inactive”; for `CC(C)=CCCC(C)=CC=O`: “inactive”. Still for that read-out and setting: the same measure for `Cn1c(=O)c2c(ncn2C)n(C)c1=O`: “inactive”; for `COc1ccc2sc(C(=O)Nc3nnn[nH]3)c(OC(C)C)c2c1`: “inactive”.
